Measured values as given in PubChem BioAssay (EPA / NIEHS).
Calls of active or inactive are those of the source. The calls were made as follows: active = hit-call score of the fitted dose curve at least 0.9, where 1 is the maximum; inactive = score below 0.9.

How the values were obtained:
Details in all cases: mRNA level, 48 h; actives raise or lower the signal
[1] = read-out: matrix metalloproteinase-10 (MMP10), MMP10 (gene 4319); assay: LTEA_HepaRG_MMP10: Life Technologies and Expression Analysis (LTEA) Assay for matrix metalloproteinase-10 (MMP10) using HepaRG (AID 2283517)
Procedure, shortened: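 Transcript levels come from Fluidigm qRT-PCR normalized to three housekeeping genes, with curves fitted bidirectionally against 0.5% DMSO. Human HepaRG cells were dosed for 48 hours at concentrations up to 100 uM.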

MYC, MYC (gene 4609) = assay: LTEA_HepaRG_MYC: Life Technologies and Expression Analysis (LTEA) Assay for MYC using HepaRG (AID 2283518)
Procedure, shortened: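 Expression changes were scored by TaqMan qRT-PCR with ACTB, GAPDH and POLR2A normalization. Cultures in serum-free induction medium received duplicate 8-point concentration series, highest 100 uM, for 48 h; DMSO (0.5%) served as baseline.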

[2] = read-out: matrix metalloproteinase-3 (MMP3), MMP3 (gene 4314); assay: LTEA_HepaRG_MMP3: Life Technologies and Expression Analysis (LTEA) Assay for matrix metalloproteinase-3 (MMP3) using HepaRG (AID 2283519)
Procedure, shortened: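 qRT-PCR read-out of MMP3 mRNA (normalised to three housekeeping genes) in HepaRG liver cells after 48 h chemical exposure; 8-point half-log series, top 100 uM, 0.5% DMSO vehicle. Bidirectional curve fitting against DMSO baseline.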

[3] = read-out: Paternally Expressed 10 (PEG10), PEG10 (gene 23089); assay: LTEA_HepaRG_PEG10: Life Technologies and Expression Analysis (LTEA) Assay for Paternally Expressed 10 (PEG10) using HepaRG (AID 2283520);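 as to AC50: PEG10 transcript by qRT-PCR normalised to ACTB GAPDH and POLR2A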
Procedure, shortened: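 qRT-PCR read-out: PEG10 mRNA normalised to three housekeeping genes, fitted bidirectionally against 0.5% DMSO vehicle. HepaRG cells received test chemicals for 48 h in serum-free induction medium, 8 points, top 100 uM, half-log steps.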

[4] = read-out: Nuclear factor NF-kappa-B p105 subunit (Homo sapiens) (UniProt P19838); assay: LTEA_HepaRG_NFKB1: Life Technologies and Expression Analysis (LTEA) Assay for Nuclear Factor Kappa B Subunit 1 (NFKB1) using HepaRG (AID 2283521)
Procedure, shortened: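 Differentiated human HepaRG cells in serum-free induction medium with 0.5% DMSO were exposed for 48 h to eight half-log concentrations, top 100 uM, in duplicate. NFKB1 mRNA measured by Fluidigm TaqMan qRT-PCR, normalised to ACTB, GAPDH and POLR2A; bidirectional fit versus DMSO.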

[5] = read-out: Protein phosphatase 2A (PPP2R4), PTPA (gene 5524); assay: LTEA_HepaRG_PPP2R4: Life Technologies and Expression Analysis (LTEA) Assay for Protein phosphatase 2A (PPP2R4) using HepaRG (AID 2283522)
Procedure, shortened: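 HepaRG, 48 h exposure, 8-pt half-log series from 100 uM, 0.5% DMSO vehicle, duplicates. Readout: PPP2R4 mRNA, Fluidigm qRT-PCR, housekeeping-normalized. Bidirectional curve fit vs DMSO baseline.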

[6] = read-out: Phosphatase and tensin (PTEN), PTEN (gene 5728); assay: LTEA_HepaRG_PTEN: Life Technologies and Expression Analysis (LTEA) Assay for Phosphatase and tensin (PTEN) using HepaRG (AID 2283523)
Procedure, shortened: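 HepaRG, 48 h exposure, 8-pt half-log series from 100 uM top, 0.5% DMSO vehicle, duplicates. Readout: Fluidigm qRT-PCR of PTEN transcript; housekeeping normalization (ACTB, GAPDH, POLR2A). Gain or loss fitted relative to DMSO baseline.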

[7] = read-out: solute carrier (SLC22A1), SLC22A1 (gene 6580); assay: LTEA_HepaRG_SLC22A1: Life Technologies and Expression Analysis (LTEA) Assay for solute carrier (SLC22A1) using HepaRG (AID 2283524)
Procedure, shortened: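 qRT-PCR readout (TaqMan, Fluidigm arrays) of SLC22A1 transcript, normalized to three housekeeping genes; bidirectional curve fit relative to 0.5% DMSO vehicle. Differentiated human HepaRG cells, 48 h chemical exposure, top concentration 100 uM, half-log steps, eight points.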

[8] = read-out: Pyruvate Dehydrogenase Kinase 4 (PDK4), PDK4 (gene 5166); assay: LTEA_HepaRG_PDK4: Life Technologies and Expression Analysis (LTEA) Assay for Pyruvate Dehydrogenase Kinase 4 (PDK4) using HepaRG (AID 2283525)
Procedure, shortened: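 HepaRG (human liver line), 48 h chemical exposure, 8-pt half-log CRC top 100 uM, 0.5% DMSO vehicle, duplicates. Readout: TaqMan qRT-PCR of PDK4 mRNA, housekeeping-normalized; gain/loss fit relative to DMSO baseline.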

[9] = read-out: NAD(P)H dehydrogenase [quinone] 1 (NQO1), NQO1 (gene 1728); assay: LTEA_HepaRG_NQO1: Life Technologies and Expression Analysis (LTEA) Assay for NAD(P)H dehydrogenase [quinone] 1 (NQO1) using HepaRG (AID 2283526)
Procedure, shortened: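 qRT-PCR read-out (Fluidigm TaqMan), normalized to three housekeeping genes, after 48 h chemical exposure of HepaRG cells. Concentrations: eight points, top 100 uM, half-log steps, 0.5% DMSO vehicle. Gain or loss of signal fitted relative to DMSO.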

[10] = read-out: Nuclear factor erythroid 2-related factor 2 (Homo sapiens) (UniProt Q16236); assay: LTEA_HepaRG_NFE2L2: Life Technologies and Expression Analysis (LTEA) Assay for Nuclear factor erythroid 2-related factor 2 (NFE2L2) Transcription Factor using HepaRG (AID 2283527)
Procedure, shortened: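 HepaRG, 48 h dosing, 8-pt half-log series from 100 uM in 0.5% DMSO, duplicates. Read-out: NFE2L2 mRNA by qRT-PCR (ACTB/GAPDH/POLR2A normalization). Bidirectional curve fit vs DMSO baseline.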

[11] = read-out: succinate dehydrogenase complex iron sulfur subunit B (SDHB), SDHB (gene 6390); assay: LTEA_HepaRG_SDHB: Life Technologies and Expression Analysis (LTEA) Assay for succinate dehydrogenase complex iron sulfur subunit B (SDHB) using HepaRG (AID 2283528)
Procedure, shortened: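 HepaRG cells (~100,000/well, plated 48 h) exposed in duplicate for 48 h in serum-free induction medium to 8-point half-log series from 100 uM in 0.5% DMSO; mRNA by qRT-PCR normalised to ACTB, GAPDH, POLR2A; bidirectional fit versus DMSO.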

[12] = read-out: Signal transducer and activator of transcription 3 (Homo sapiens) (UniProt P40763); assay: LTEA_HepaRG_STAT3: Life Technologies and Expression Analysis (LTEA) Assay for Signal transducer and activator of transcription (STAT3) using HepaRG (AID 2283529)
Procedure, shortened: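 HepaRG, 48 h exposure, 8-pt half-log series (top 100 uM), 0.5% DMSO vehicle, duplicates. Readout: STAT3 transcript by Fluidigm qRT-PCR, housekeeping-normalized; bidirectional fit vs DMSO baseline.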

[13] = read-out: solute carrier (SLCO1B1), SLCO1B1 (gene 10599); assay: LTEA_HepaRG_SLCO1B1: Life Technologies and Expression Analysis (LTEA) Assay for solute carrier (SLCO1B1) using HepaRG (AID 2283530)
Procedure, shortened: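 Human HepaRG cultures treated for 48 h with an eight-concentration half-log series topping at 100 uM; SLCO1B1 measured by qRT-PCR and fitted bidirectionally relative to DMSO.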

[14] = read-out: sulfotransferase 2A1 (SULT2A1), SULT2A1 (gene 6822); assay: LTEA_HepaRG_SULT2A1: Life Technologies and Expression Analysis (LTEA) Assay for sulfotransferase 2A1 (SULT2A1) using HepaRG (AID 2283531)
Procedure, shortened: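 Gene-expression endpoint in a human liver cell line: SULT2A1 mRNA change after 48 h chemical treatment, curves fitted in both directions relative to 0.5% DMSO vehicle. Concentrations spanned eight half-log steps from 100 uM.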

[15] = read-out: Transforming Growth Factor (TGFA), TGFA (gene 7039); assay: LTEA_HepaRG_TGFA: Life Technologies and Expression Analysis (LTEA) Assay for Transforming Growth Factor (TGFA) using HepaRG (AID 2283532)
Procedure, shortened: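 qRT-PCR read-out of TGFA transcript, normalized to three housekeeping genes, fitted bidirectionally against 0.5% DMSO baseline. Human HepaRG cultures received chemicals for 48 h at eight half-log concentrations, top 100 uM.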

[16] = read-out: Transforming Growth Factor (TGFB1), TGFB1 (gene 7040); assay: LTEA_HepaRG_TGFB1: Life Technologies and Expression Analysis (LTEA) Assay for Transforming Growth Factor (TGFB1) Transporter using HepaRG (AID 2283533)
Procedure, shortened: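 Eight-point concentration-response (max 100 uM, half-log) in HepaRG under serum-free induction conditions, 48 h. TGFB1 mRNA by qRT-PCR, housekeeping-normalized.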

TIMP1, TIMP1 (gene 7076) = assay: LTEA_HepaRG_TIMP1: Life Technologies and Expression Analysis (LTEA) Assay for TIMP1 using HepaRG (AID 2283534)
Procedure, shortened: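 TIMP1 induction or repression in HepaRG cells after 48 h chemical exposure (eight concentrations, highest 100 uM), assessed by normalized qRT-PCR with bidirectional fitting to DMSO controls.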

[17] = read-out: Tumor necrosis factor receptor 1 (TNFRSF1A), TNFRSF1A (gene 7132); assay: LTEA_HepaRG_TNFRSF1A: Life Technologies and Expression Analysis (LTEA) Assay for Tumor necrosis factor receptor 1 (TNFRSF1A) using HepaRG (AID 2283535)
Procedure, shortened: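 Assay uses 48 h chemical treatment of differentiated HepaRG monolayers, tested in duplicate at eight concentrations from 100 uM downward in 0.5% DMSO. mRNA is normalized to ACTB, GAPDH and POLR2A, with induction or suppression fitted relative to vehicle.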

[18] = read-out: Thyroid Hormone Responsive (THRSP), THRSP (gene 7069); assay: LTEA_HepaRG_THRSP: Life Technologies and Expression Analysis (LTEA) Assay for Thyroid Hormone Responsive (THRSP) using HepaRG (AID 2283536)
Procedure, shortened: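 qRT-PCR read-out (Fluidigm TaqMan), housekeeping-normalized (ACTB/GAPDH/POLR2A). HepaRG, 48 h chemical exposure, 8-pt half-log series from 100 uM in 0.5% DMSO, duplicates. Bidirectional curve fit vs 0.5% DMSO baseline.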

Measured: AC50

Chain of Nuclear factor NF-kappa-B p105 subunit (Homo sapiens) (P19838 whole entry, looked up): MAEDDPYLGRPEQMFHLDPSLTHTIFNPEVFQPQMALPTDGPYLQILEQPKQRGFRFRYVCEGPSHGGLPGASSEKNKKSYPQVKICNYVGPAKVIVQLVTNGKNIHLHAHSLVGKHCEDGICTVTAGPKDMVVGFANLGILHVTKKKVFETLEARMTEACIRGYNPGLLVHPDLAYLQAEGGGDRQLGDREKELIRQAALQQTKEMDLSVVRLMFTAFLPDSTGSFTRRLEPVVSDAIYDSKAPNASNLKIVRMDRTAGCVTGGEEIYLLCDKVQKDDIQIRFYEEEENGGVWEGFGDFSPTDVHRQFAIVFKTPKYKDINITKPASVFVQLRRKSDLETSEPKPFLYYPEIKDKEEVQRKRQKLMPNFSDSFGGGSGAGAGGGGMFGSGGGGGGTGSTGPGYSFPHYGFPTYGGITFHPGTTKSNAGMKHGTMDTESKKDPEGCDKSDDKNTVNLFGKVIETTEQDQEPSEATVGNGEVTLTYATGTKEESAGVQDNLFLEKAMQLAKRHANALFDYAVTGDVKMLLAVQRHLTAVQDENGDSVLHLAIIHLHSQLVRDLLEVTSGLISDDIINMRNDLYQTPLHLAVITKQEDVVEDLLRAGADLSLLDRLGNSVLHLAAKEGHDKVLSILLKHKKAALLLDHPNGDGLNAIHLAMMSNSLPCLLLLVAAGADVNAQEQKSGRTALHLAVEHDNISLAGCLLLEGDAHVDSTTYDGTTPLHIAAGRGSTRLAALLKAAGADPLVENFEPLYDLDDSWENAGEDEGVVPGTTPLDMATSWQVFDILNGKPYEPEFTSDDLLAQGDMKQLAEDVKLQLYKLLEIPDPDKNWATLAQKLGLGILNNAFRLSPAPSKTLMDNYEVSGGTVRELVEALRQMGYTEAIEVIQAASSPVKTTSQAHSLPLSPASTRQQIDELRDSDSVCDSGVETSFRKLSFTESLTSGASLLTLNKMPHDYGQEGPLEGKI
Chain of Nuclear factor erythroid 2-related factor 2 (Homo sapiens) (Q16236 whole entry, looked up): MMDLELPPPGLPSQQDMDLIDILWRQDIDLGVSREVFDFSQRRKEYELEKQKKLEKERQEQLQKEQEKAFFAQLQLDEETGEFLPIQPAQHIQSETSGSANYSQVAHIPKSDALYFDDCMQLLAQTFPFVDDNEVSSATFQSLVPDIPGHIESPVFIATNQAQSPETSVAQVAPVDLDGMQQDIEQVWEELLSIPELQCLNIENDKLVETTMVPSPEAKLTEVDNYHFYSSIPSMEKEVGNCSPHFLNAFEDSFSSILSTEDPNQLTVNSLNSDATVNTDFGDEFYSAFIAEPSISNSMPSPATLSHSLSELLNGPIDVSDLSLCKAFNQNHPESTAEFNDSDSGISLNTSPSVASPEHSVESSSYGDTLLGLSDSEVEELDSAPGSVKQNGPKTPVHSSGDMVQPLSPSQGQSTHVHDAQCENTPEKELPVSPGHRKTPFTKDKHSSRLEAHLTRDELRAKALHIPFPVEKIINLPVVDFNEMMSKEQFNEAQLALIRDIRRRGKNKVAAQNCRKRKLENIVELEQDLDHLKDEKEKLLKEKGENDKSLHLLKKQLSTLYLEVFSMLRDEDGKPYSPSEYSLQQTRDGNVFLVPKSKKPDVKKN
Chain of Signal transducer and activator of transcription 3 (Homo sapiens) (P40763 whole entry, looked up): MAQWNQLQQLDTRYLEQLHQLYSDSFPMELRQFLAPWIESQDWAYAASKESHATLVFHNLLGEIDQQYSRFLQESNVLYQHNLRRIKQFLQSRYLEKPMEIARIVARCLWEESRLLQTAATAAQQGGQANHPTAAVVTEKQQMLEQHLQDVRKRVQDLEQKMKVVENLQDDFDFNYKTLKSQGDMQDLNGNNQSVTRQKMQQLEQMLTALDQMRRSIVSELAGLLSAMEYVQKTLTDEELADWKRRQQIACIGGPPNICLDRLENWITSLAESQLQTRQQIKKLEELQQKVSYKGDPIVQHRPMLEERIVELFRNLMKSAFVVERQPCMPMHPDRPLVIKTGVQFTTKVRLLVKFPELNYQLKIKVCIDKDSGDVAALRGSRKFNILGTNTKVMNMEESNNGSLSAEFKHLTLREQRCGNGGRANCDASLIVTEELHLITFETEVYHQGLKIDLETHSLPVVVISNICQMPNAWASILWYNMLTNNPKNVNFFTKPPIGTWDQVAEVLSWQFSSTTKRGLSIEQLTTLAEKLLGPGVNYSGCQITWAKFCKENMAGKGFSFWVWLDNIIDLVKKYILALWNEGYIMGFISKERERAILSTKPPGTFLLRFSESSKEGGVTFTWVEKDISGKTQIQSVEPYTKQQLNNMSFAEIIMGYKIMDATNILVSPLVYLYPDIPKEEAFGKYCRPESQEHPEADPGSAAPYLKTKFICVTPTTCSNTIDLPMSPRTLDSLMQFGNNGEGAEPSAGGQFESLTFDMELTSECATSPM

C=CC(=C)CCC=C(C)C
inactive: all assays above

CCCN(C1CCN(C(=O)C2CCNCC2)CC1)[C@@H]1CCc2ccc(OC)cc2C1
active: MYC, MYC (gene 4609) 89.5 µM | [3] 60.2 µM | [4] 0.304 µM | [7] 83 µM | [12] 0.256 µM | [13] 79.4 µM | [14] 83.5 µM | [18] 80.1 µM
inactive: all other assays above

O=C(OC[C@H]1O[C@@H](OC(=O)c2cc(O)c(O)c(OC(=O)c3cc(O)c(O)c(O)c3)c2)[C@H](OC(=O)c2cc(O)c(O)c(OC(=O)c3cc(O)c(O)c(O)c3)c2)[C@@H](OC(=O)c2cc(O)c(O)c(OC(=O)c3cc(O)c(O)c(O)c3)c2)[C@@H]1OC(=O)c1cc(O)c(O)c(OC(=O)c2cc(O)c(O)c(O)c2)c1)c1cc(O)c(O)c(OC(=O)c2cc(O)c(O)c(O)c2)c1
active: [1] 9.49 µM | MYC, MYC (gene 4609) 6.08 µM | [2] 15.2 µM | [3] 9.75 µM | [4] 8.67 µM | [5] 3.88 µM | [7] 15.2 µM | [8] 24.5 µM | [9] 5.1 µM | [10] 15.2 µM | [13] 9.07 µM | [14] 9.46 µM | [15] 6.41 µM | [16] 2.96 µM | TIMP1, TIMP1 (gene 7076) 15.2 µM | [18] 6.1 µM
inactive: [6] | [11] | [12] | [17]

CC(C)=CCC/C(C)=C/CO
inactive: all assays above

CC(C)c1cccc(C(C)C)c1N1C(=O)c2ccc(O)cc2C1=O
active: [1] 89.9 µM | MYC, MYC (gene 4609) 50 µM | [2] 93.4 µM | [3] 76.8 µM | [7] 91.4 µM | [11] 50 µM | [18] 90.2 µM
inactive: all other assays above

CC[C@H](C)C(=O)O[C@H]1C[C@@H](C)C=C2C=C[C@H](C)[C@H](CC[C@@H]3C[C@@H](O)CC(=O)O3)[C@H]21
active: [8] 16.9 µM
not listed: [18]
inactive: all other assays above
